# Screening data: PubChem, several laboratories
# Hits are enriched below; roughly 2.4% of the tested compounds scored in any of these assays.
# CendR NRP1 mod = alters CendR peptide binding to human NRP-1; O14786; FAM-RPARPAR peptide binding to NRP-1, fluorescence polarization; inhibition, % at 25 µM; 0.85% of 360,000 active;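 active = inhibition or corrected inhibition above about 18%, plus a signal ratio from 0.5 to 1.5, limit read from the data, passing the limit was not always enough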
# ADAM17 inh = ADAM17 inhibition, QFRET primary screen | P78536 | recombinant ADAM17, EDANS/DABCYL FRET peptide cleavage | inhibition, % at 6.95 µM | 0.83% of 370,000 active;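 active = inhibition above the mean of compounds lying between control limits plus 3 SD, set per campaign, cut at about 8.5% in these data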;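 also: 0% = DMSO-only wells as the low control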
# ADAM10 inh = ADAM10 inhibition, QFRET primary screen; inhibition, % at 7 µM; O14672; recombinant ADAM10, EDANS/DABCYL FRET peptide cleavage, 3 h; 0.62% of 370,000 active;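 active = inhibition above a per-campaign cutoff equal to the mean of compounds falling between control-based bounds plus 3 SD, cut at about 20% in these data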;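 also: 0% = DMSO wells while the 100% control is not disclosed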
# Target sequence (O14672 214-748 limits assumed): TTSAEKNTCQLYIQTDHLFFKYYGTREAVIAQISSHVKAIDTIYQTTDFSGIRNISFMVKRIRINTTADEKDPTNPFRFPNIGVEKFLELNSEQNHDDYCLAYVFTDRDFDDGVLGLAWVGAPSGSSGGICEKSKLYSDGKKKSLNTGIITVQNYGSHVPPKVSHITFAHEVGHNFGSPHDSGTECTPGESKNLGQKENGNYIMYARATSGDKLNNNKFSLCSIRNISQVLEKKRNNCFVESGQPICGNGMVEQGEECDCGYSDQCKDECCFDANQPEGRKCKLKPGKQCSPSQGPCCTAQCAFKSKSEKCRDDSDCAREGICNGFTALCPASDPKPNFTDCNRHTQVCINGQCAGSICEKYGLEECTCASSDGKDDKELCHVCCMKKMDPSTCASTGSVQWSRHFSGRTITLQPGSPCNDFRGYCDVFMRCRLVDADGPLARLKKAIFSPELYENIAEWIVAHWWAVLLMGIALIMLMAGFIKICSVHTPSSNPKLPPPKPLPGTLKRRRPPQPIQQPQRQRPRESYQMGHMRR
# APOBEC3A inh = human APOBEC3A DNA deaminase inhibition; P31941; recombinant A3A, FAM/TAMRA ssDNA deamination fluorescence; inhibition, % at 20 µM; 0.41% of 330,000 active; AID 493011;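 active = at least 40% inhibition at 20 µM here, with at most 30% in a related deaminase screen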;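 also: plate controls were A3A with DMSO for no effect and wells lacking A3A enzyme for full effect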
# A3G deaminase = APOBEC3G (human) deaminase inhibition | recombinant A3G, ssDNA deamination FAM/TAMRA fluorescence | inhibition, % at 20 µM | 0.28% of 330,000 active | AID 493012;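 active = inhibition of at least 40% at 20 µM, with no more than 30% in the related APOBEC3A deaminase screen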;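 also: plate controls were DMSO wells with A3G for no effect and wells lacking A3G enzyme for full effect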
# ADAM10 confirm = confirmation of inhibitors of human ADAM10; shares compounds with ADAM10 inh; ADAM10 QFRET peptide cleavage, EDANS fluorescence; inhibition, % at 6.95 µM; 1% of 2,100 active; AID 743208;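 active = inhibition above about 20% chosen separately for each screening run, limit read from the data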;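 also: 0% = DMSO wells and 100% = marimastat wells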
# ADAM17 counter = inhibits human ADAM17 in ADAM10 exosite counter-screen. shares compounds with ADAM10 inh. ADAM17 QFRET peptide cleavage, EDANS fluorescence. inhibition, % at 6.95 µM. 0.5% of 2,100 active;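 active = mean triplicate inhibition above the solvent-only control wells' mean plus 3 SD, cut at about 12% in these data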;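 also: 0% = DMSO wells and 100% = marimastat wells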
# ADAM10 ctr = inhibits human ADAM10 in ADAM17 exosite counter-screen. shares compounds with ADAM17 inh. inhibition, % at 6.95 µM. recombinant ADAM10, EDANS/DABCYL FRET peptide cleavage, 3 h. 47% of 2,900 active. AID 743256;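 active = mean inhibition over the triplicate runs exceeds the activity threshold set in the earlier primary screen, cut at about 20% in these data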;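 also: 0% = DMSO wells and 100% = marimastat wells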
# ADAM17 confirm = human ADAM17 inhibition, confirmation | shares compounds with ADAM17 inh | recombinant ADAM17, EDANS/DABCYL QFRET peptide cleavage | inhibition, % at 6.95 µM | 65% of 2,900 active | AID 743257;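 active = mean inhibition across replicates above the hit cutoff set in the primary screen, cut at about 8.5% in these data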;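 also: 0% = DMSO wells and 100% = marimastat wells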
# Active calls of the source: *; · = not tested or not shown.
SMILES,CendR NRP1 mod,ADAM17 inh,ADAM10 inh,APOBEC3A inh,A3G deaminase,ADAM10 confirm,ADAM17 counter,ADAM10 ctr,ADAM17 confirm
O=C(NC1CC1)c1cccc2c1C(=O)c1ccc(N3CCC(Cc4ccccc4)CC3)cc1S2(=O)=O,-140,0,3,-4,0,·,·,·,·
Cc1noc(C)c1COc1ccc(C(=O)OCC(=O)Nc2ccc3ccccc3c2)cc1,-1,8.8*,20*,2,-4,9,3,33*,19*
CN(C)[C@@H](CO)c1nnc([C@H](Cc2ccc(O)cc2)NC(=O)C2CCNCC2)o1,7,-5,-4,-1,-7,·,·,·,·
Nc1n[nH]c2cc(=O)n(-c3cccc(C(F)(F)F)c3)nc12,0,-4,-6,-1,-4,·,·,·,·
COc1ccc(CNc2nc(-c3ccccc3)nc3ccccc23)cc1OC,-3,13*,22*,1,-4,7,3,24*,17*
Cc1ccccc1CNC(=O)C1C2C=CC3(CN(Cc4ccccc4)C(=O)C13)O2 (centres undefined),·,-5,-9,·,·,·,·,·,·
O=C(c1ccc2c(c1)OCCO2)N1CCN(c2ccc(C(F)(F)F)cn2)CC1,-9,-5,-11,·,·,·,·,·,·
O=C(C(=O)N1CCN(c2ccccc2Cl)CC1)c1c[nH]c2ccccc12,-1,14*,26*,0,-3,6,1,21*,12*
CN(Cc1ccccc1)C(=O)c1ccc(NC(=O)Cc2cccc(NC(=O)C3CCCN(C(=O)CCc4ccccc4)C3)c2)cc1 (centres undefined),-4,14*,24*,-1,-4,3,2,24*,14*
Cc1ccc(S(=O)(=O)N(C)C[C@@H]2OCc3ccccc3-c3c(n(C)c4ccccc34)C(=O)N([C@H](C)CO)C[C@@H]2C)cc1,-2,12*,27*,·,·,9,2,39*,21*
Cc1ccc(-n2c(SC/C=C/c3ccccc3)nnc2-c2ccco2)cc1,·,5,9,·,·,·,·,·,·
O=C(CN1CCN(Cc2ccccc2)CC1)NCCNc1ccc([N+](=O)[O-])cn1,9,3,3,3,-4,·,·,·,·
COc1ccc(C2Nc3ccccc3C(=O)N2Cc2ccc(C)o2)cc1COc1c(C)cccc1C (centres undefined),·,-82,-202,·,·,·,·,·,·
O=C(NNC(=O)c1cc(-c2ccccc2)nc2ccccc12)Nc1cccc(Cl)c1,-1,10*,25*,1,-5,19,7,31*,21*
COc1ccc(CCN2C(=S)N(C)C(=O)C2CC(=O)Nc2ccc(OC)cc2)cc1 (centres undefined),8,5,16,-5,-5,·,·,·,·
CCCCNc1ccc(S(N)(=O)=O)cc1[N+](=O)[O-],·,·,·,2,-2,·,·,·,·
CCC[C@H]1[C@@H](NC(=O)NCC)CC[C@@]23CCCN2C(=O)CCC[C@@H]13,·,0,3,·,·,·,·,·,·
C=CCC[C@@H](Cc1ccc(F)cc1)C(=O)OC[C@H](Cc1c[nH]c2ccccc12)NC(=O)[C@H](CC=C)CC(=O)N(CCO)Cc1ccccc1,-11,12*,21*,-5,-9,11,3,55*,27*
CCCCCOC(=O)C1=C(C)N(C)C(=O)NC1c1cc(Br)c(O)c(OC)c1 (centres undefined),-7,11*,20*,8,-2,-1,1,8,5
COc1ccc(/C=N\NC(=O)Cc2cccs2)c(OC)c1OC,·,-1,-3,·,·,·,·,·,·
CCCC[C@H]1C2CC(OC(=O)Nc3ccccc3C(F)(F)F)C(C2)[C@H]2CCCCN21 (some centres undefined),·,-3,-4,·,·,·,·,·,·
CCN1CCCCC(NC(=O)c2ccc(Cl)cc2Cl)C1=O (centres undefined),·,-9,-9,·,·,·,·,·,·
C[C@@H]1CCCCO[C@H](CN(C)S(=O)(=O)c2ccc(F)cc2)[C@@H](C)CN([C@H](C)CO)C(=O)c2cc(NC(=O)Nc3ccc(C(F)(F)F)cc3)ccc2O1,-26,8.7*,27*,·,·,16,4,45*,24*
COc1ccc(S(=O)(=O)N(C)C[C@@H]2OCCCC[C@H](C)Oc3ccc(NC(=O)Nc4ccc(C(F)(F)F)cc4)cc3C(=O)N([C@H](C)CO)C[C@H]2C)cc1,-11,13*,34*,·,·,14,5,46*,24*
CCOc1ccc(OCC)c(NC(=O)C2CCCN(S(=O)(=O)c3cccs3)C2)c1 (centres undefined),-1,12*,28*,·,·,0,-1,1,0
SMILES,CendR NRP1 mod,ADAM17 inh,ADAM10 inh,APOBEC3A inh,A3G deaminase,ADAM10 confirm,ADAM17 counter,ADAM10 ctr,ADAM17 confirm
CC1(C(=O)NCc2ccc(C(F)(F)F)cc2)CCN1Cc1cc2ccccc2o1 (centres undefined),-8,11*,24*,·,·,2,0,15,7
O=C(c1ccc(C(F)(F)F)cc1)N1CCC(=O)N(C(COCc2ccc(Cl)cc2)Cc2ccccc2)CC1 (centres undefined),-4,9.9*,20*,1,-3,4,2,14,8.7*
Cc1cc(SCC(=O)N/N=C/c2ccc(O)c(O)c2)nc2ccccc12,-32,3,8,-2,-3,·,·,·,·
COCOCCn1cc(CN2CCS(=O)(=O)N(Cc3ccc(-c4ccc(Cl)c(Cl)c4)cc3)C(C)C2=O)nn1 (centres undefined),-7,11*,23*,·,·,7,2,35*,19*
CCc1cccc(C)c1NC(=O)COC(=O)CNS(=O)(=O)/C=C/c1ccccc1,-11,3,4,-5,-7,·,·,·,·
O=C(/C=C/C=C/c1ccccc1)CC1(O)C(=O)N(CCc2ccccc2)c2ccccc21 (centres undefined),1,9.3*,21*,-3,-6,5,3,36*,19*
Cc1ccc(C2=CC(=O)C[C@H](c3ccc(F)cc3)C2)cc1,-3,12*,28*,0,3,2,1,22*,17*
CCc1cc(Cn2nc(-c3ccccc3)cc2C(=O)NCc2cccc(Br)c2)on1,5,14*,21*,-2,-8,13,4,36*,22*
